Source: PubChem BioAssay
D1 PAM = human D1 dopamine receptor positive modulation; P21728; HEK293 TREx D1 cells, calcium flux, dopamine EC20 potentiation; potentiation, % at 10 µM; 0.036% of 360,000 active; AID 504651; in the data active = potentiation above about 30%; also: 0% is about no effect
Target sequence (P21728 whole entry, looked up): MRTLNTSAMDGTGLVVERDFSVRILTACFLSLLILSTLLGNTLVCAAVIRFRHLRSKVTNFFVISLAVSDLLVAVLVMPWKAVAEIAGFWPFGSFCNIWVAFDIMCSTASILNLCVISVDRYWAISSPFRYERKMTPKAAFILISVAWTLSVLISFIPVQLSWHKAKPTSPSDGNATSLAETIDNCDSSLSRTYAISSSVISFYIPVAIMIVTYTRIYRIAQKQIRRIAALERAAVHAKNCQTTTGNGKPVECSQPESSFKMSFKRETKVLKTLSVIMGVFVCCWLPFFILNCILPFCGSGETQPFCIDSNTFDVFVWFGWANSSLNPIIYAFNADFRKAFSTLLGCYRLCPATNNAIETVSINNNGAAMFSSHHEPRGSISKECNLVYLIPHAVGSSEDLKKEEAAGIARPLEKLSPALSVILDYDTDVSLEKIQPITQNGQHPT
D1 ag = activates the human D1 dopamine receptor; HEK293 T-REx D1 cells, calcium flux, agonist mode; activation, % at 2 µM; 1% of 360,000 active; AID 504660; in the data active = activation above about 30%; also: 0% is about no effect
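Tetracycline-induced HEK293 TREx D1 cells, force-coupled to calcium signalling, were dye-loaded with a no-wash calcium kit. Compound was pin-added after a 10 s baseline. Fluorescence was read kinetically at 1 cycle/s for 180 s, with calcium rises flagged as agonism.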
D1 antagonist = antagonists of human D1 dopamine receptor; P21728; HEK293 TREx D1 cells, calcium flux, dopamine EC80; hits give low values; activity change, negative = inhibition, % at 10 µM; 3.2% of 360,000 active; AID 504652; in the data active = activity change below about -30%; also: % is scaled to controls: 0 for no effect and ±100 for the full control effect
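Inducible Hek293 Trex D1 cells (tetracycline, overnight, 30 C). Calcium dye 30–90 min RT. Antagonist mode: EC80 dopamine added after 180 s compound read.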
DRD3 antagonist = D3 dopamine receptor (human) antagonism; P35462; D3R cells, DiscoveRx beta-arrestin luminescence, antagonist mode; hits give low values; max response, negative = inhibition, %; 2.5% of 360,000 active; AID 652054; in the data active = max response below about -50%; inconclusive = no clear call, values can overlap the other calls; also: % is scaled to controls: 0 for no effect and ±100 for the full control effect
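Cells plated overnight at 1500 cells/well, then exposed to library compounds with dopamine controls for 90 minutes at 37 degrees C. DiscoveRx reagent added for 30–60 minutes at room temperature; luminescence read, quantitative HTS format.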
Chronic BCR inh = chronic active BCR signaling inhibition; ABC-DLBCL IkBa-CBG/CBR reporter, luminescence ratio, 4 h; Potency, µM (doses to about 46.1 µM), without a hit: top-dose activity change, negative = inhibition, usual class: inhibitors; 0.05% of 340,000 active; active = well fitted inhibition curve with a large enough effect in the signal ratio, with a control signal flat, not every such curve was filed as active; inconclusive = small, poorly fitted or top-dose-only effect, or effect the other way, or a change in a side signal; the % refers to the signal ratio;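 also: potency is read from the fitted curve at half-maximal effect; plate controls were basal doxycycline-induced cells for no effect and cells given 10 µM MG132 for full effect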
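Compounds up to 46 uM were incubated four hours with TMD8 cells whose green CBG68 luciferase is fused to IkappaBalpha; red CBR luminescence normalised the signal, and concentration-effect curves were fitted to fusion, red and ratio data.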
DRD3 agonist = agonists of human D3 dopamine receptor; max activation, %; 0.58% of 410,000 active; P35462; D3R DiscoveRx beta-arrestin cells, luminescence, 90 min; in the data active = max activation above about 30%; also: 0% is about no effect
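Cells at 1500/well, incubated overnight, then treated with pinned compounds (dopamine as control) for 90 min at 37 degrees C. DiscoveRx reagent added for 30 - 60 minutes at room temperature; luminescence read.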
* hit, by the source's call; ? = inconclusive; . = no result given. Most compounds without a hit are left out; they make up all but 6% or so of the library.

SMILES	D1 PAM	D1 ag	D1 antagonist	DRD3 antagonist	Chronic BCR inh	DRD3 agonist
Cc1ccc(CN2CCN(c3ccccn3)CC2)s1	-7	2	-7	?	13%	60*
Cc1cccc(/C=C/C(=O)c2ccc([N+](=O)[O-])o2)c1	-7	0	-11	-58*	-28%	-6
O=C(NCC1CCCO1)c1ccccc1OCc1ccc(F)cc1 (stereo unspecified)	-8	2	3	-66*	12%	-5
Cc1sc2ncn(CC(=O)Nc3ccc(C(C)C)cc3)c(=O)c2c1S(=O)(=O)N1CCN(c2ncccn2)CC1	0	1	-61*	.	.	7
CC1CCCCN1CCCNC(=O)c1ccc(Br)cc1 (stereo unspecified)	-2	8	-5	-65*	2%	-31
CCCNC(=O)C1(C)CCN(Cc2cccc(OC(=O)c3ccccc3)c2)C1 (stereo unspecified)	.	.	.	-79*	.	-16
Cn1cc(CN(C(=O)Nc2ccc(Cl)c(Cl)c2)C2CCCCC2)c2ccccc21	5	7	-47*	.	.	-2
Cc1cccc2sc(N(Cc3cccnc3)C(=O)CCS(=O)(=O)c3ccccc3)nc12	4	8	.	.	?	-15
CC(=O)NCCNc1nc2cc(-c3cccc(C(F)(F)F)c3)sc2c(=O)n1C	.	.	.	29	.	15
O=C(CSc1nccn1Cc1ccccc1)NCc1ccccc1Cl	2	2	-2	.	.	-14
Cc1ccc(NC(=O)CCN2C(=O)NC3(CCCC3)C2=O)cc1	-3	3	40	3	0%	4
COc1ccc(/C=C/C(=O)Nc2nc3n(n2)C(c2ccccc2)C=C(c2ccc(Cl)cc2)N3)cc1 (stereo unspecified)	-2	9	5	.	.	-19
CCNC(=O)C1CC(=O)N(c2ccc(OCC)cc2)C1 (stereo unspecified)	-6	1	22	-23	-1%	2
COc1ccc(C(=O)CC2(O)C(=O)Nc3c(C)cccc32)c(OC)c1OC (stereo unspecified)	-4	0	19	.	.	11
Brc1ccc(CNc2ccc3ncccc3c2)cc1	-7	14	-41*	13	-1%	1
COc1ccc(OC)c(CNC(=O)C(C)n2c(C)c3cnn(-c4ccccc4)c(=O)c3c2C)c1 (stereo unspecified)	-3	0	-6	.	.	0
CC(C)(C)NC(=O)Cn1nnc(-c2ccc(Cl)cc2)n1	-4	2	11	8	-7%	3
COc1ccc(/C=N/NC(=O)CC#N)cc1Oc1nc(Cl)ncc1F	-4	10	-8	-8	0%	-3
CCc1cccc(NC(=O)C2CCN(S(=O)(=O)c3cccc(-c4noc(C)n4)c3)CC2)c1	-2	7	7	.	?	-15
C/C(=N\NC(=O)CNc1ccc(F)cc1)c1cc2ccccc2o1	-5	2	-40*	2	-1%	4
CCOc1ccc(NC(=O)CN(C)C(=O)c2ccc(=O)[nH]c2)cc1OCC	-21	1	-77*	-18	-2%	-10
CCCCN1C[C@H](CO)Oc2cccc(F)c2S1(=O)=O	.	.	.	-17	.	-1
COc1ccc(S(=O)(=O)n2c(C)nc3ccccc32)cc1C	-2	7	-75*	3	-1%	2
CCCS(=O)(=O)c1nc(S(=O)(=O)c2ccc(C)cc2)c(N2CCN(CC)CC2)s1	-5	1	9	-109*	-11%	-19
CCc1ccc(NCc2cc3cc4c(cc3n(CC(=O)Nc3ccc(OC)cc3)c2=O)OCO4)cc1	-3	-1	-2	.	-10%	2
SMILES	D1 PAM	D1 ag	D1 antagonist	DRD3 antagonist	Chronic BCR inh	DRD3 agonist
CN(C)c1ccc(/C=C2\C(=N)N3N=C(CC(=O)N4CCCCC4)SC3=NC2=O)cc1	1	37*	8	-3	-3%	-8
NC(=O)CSc1ccc(S(=O)(=O)N2CCCCC2)cn1	.	41*	7	-20	?	-1
Cc1ccccc1/C=C/C1=NCCN1	-7	0	-43*	?	?	0
O=C1CN(C(=O)Cc2ccccc2)C(c2ccc(F)cc2)c2cc(Br)ccc2N1 (stereo unspecified)	4	2	-48*	.	.	2
COc1ccc2sc(-c3ccc(N(C)C)cc3)c(C#CCCO)c2c1	0	5	.	122	?	32*
COc1ccc(S(=O)(=O)N2CCCCCC2)cc1NC(=O)CN1C(=O)NC(C)(c2ccccc2)C1=O (stereo unspecified)	-5	1	-31*	19	12%	18
Cc1ccc2c(=O)c(C(=O)c3cccc(Cl)c3)cn(CC(=O)Nc3ccccc3C(F)(F)F)c2n1	-2	5	-5	.	.	2
Cc1ccc(/C=N/NC(=O)CNC(=O)c2cccs2)cc1	-6	0	11	-1	-2%	-7
O=C(NCc1ccc(F)cc1)C1CCCN(C(=O)Nc2ccc(F)cc2)C1 (stereo unspecified)	-2	3	-86*	4	-6%	-6
Cc1cc(=O)n2[nH]c(-c3ccccc3)cc2n1	-5	1	-6	13	.	1
COc1ccc(-c2nc3scc(CCNS(=O)(=O)c4ccc(F)cc4C)n3n2)cc1	-3	11	.	.	?	5
O=C(NC(=S)Nc1ccc(Br)c(Cl)c1)C1CC1	-5	4	-36*	-17	-16%	-6
Cc1ccc(-c2nn3c(-c4ccccc4)nnc3c3ccccc23)cc1	-5	2	3	.	.	7
CCc1cccc(C)c1NC(=O)C1CCCN1S(=O)(=O)c1cccc2nsnc12 (stereo unspecified)	-2	3	1	.	.	1
Cc1ccc(S(=O)(=O)NCc2nc3cccnc3n2Cc2ccccc2Cl)c(C)c1	-4	2	26	.	.	11
Cc1ccc(S(=O)(=O)N2CCN(CCNC(=O)C(=O)Nc3ccc(F)cc3)CC2)cc1	1	2	-2	18	?	32*
COc1ccccc1CCNC(=O)C1CCN(c2nnc(C)c3c(C)n(-c4ccc(C)cc4)nc23)CC1	0	2	32	-70*	-4%	17
CC(C)C[C@H]1CNC(=S)N1CC1CCN(CCCCc2ccccc2)CC1	.	.	.	-91*	.	-45
CC(C)(C)[C@@H]1COC(=O)[C@H](Cc2ccc(F)cc2)C/C=C\C[C@@H](CC(=O)N(CCO)Cc2ccccc2)C(=O)N1	.	.	.	28	?	42*
O=C(c1cc(-c2cccs2)on1)N1CCN(c2ccc(F)cc2)CC1	-7	1	-17	21	-1%	0
CC(C)CN1C(=O)C(=O)N(CC(=O)c2ccc3c(c2)OCO3)C1=O	4	2	5	4	0%	-3
CC(=O)Nc1ccc(OCC(O)CN2CCN(c3cc(Cl)ccc3C)CC2)cc1 (stereo unspecified)	-8	18	3	-10	-29%	-58
